AMA1 RON2 block – qHTS for Inhibitors of AMA1-RON; Towards Development of Antimalarial Drug Lead: Primary Screen; Potency, µM (titrated, usually from 58.2 µM), for the others: at the top dose activity change, negative = inhibition, hits mostly inhibitors; actives 0.2% (n = 360,000); AlphaScreen AMA1-biotinylated RON2 peptide binding;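 note: potency is the fitted concentration of half-maximal effect; 0% = vehicle wells and -100% = peptide control; nearly all actives have a fitted effect of over 45% in size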
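AMA1 (3D7) with his tag at 25 nM final met compounds first, then biotinylated RON2 peptide at 25 nM; detection used donor plus acceptor beads, 10 µg/mL apiece, read by AlphaScreen after 30 min at room temperature.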
Shiga toxin inh – A qHTS for Small Molecule Inhibitors of Shiga Toxin; Vero cells, Shiga toxin protein synthesis inhibition reporter; actives 9.2% (n = 290,000); inhibition, % at 38.7 µM; in the data active = inhibition mostly above about 28%, no sharp cut-off; inactive = mostly below about 43%; note: 0% is about no effect
HCV inhibitor – qHTS Assay for Inhibitors of Hepatitis C Virus (HCV) | Huh7.5.1 HCVcc-Cre infection, luciferase reporter, 44 h | Potency, µM (doses to about 41.8 µM), without a hit: at the top dose activity change, negative = inhibition, most hits filed as inhibitors | actives 3.4% (n = 340,000); note: potency is the fitted concentration of half-maximal effect; % is set by controls: 0 for no effect and ±100 for the full control effect
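Cells seeded at 1,000/well and cultured 4 h, then compounds added followed by HCVcc-Cre virus (~0.5 moi). After 44 h further culture, luciferase substrate was added, plates held 15 min at room temperature, and luminescence read for 15 sec.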
CHX counter – Cycloheximide Counterscreen for Small Molecule Inhibitors of Shiga Toxin; cell reporter, cycloheximide protein synthesis inhibition counterscreen; max response, %; actives 12% (n = 300,000); AID 2314, 2010; in the data active = max response mostly above about 13%, no sharp cut-off; inactive = mostly below about 14%; note: read at 38.3 µM for the half of the compounds with a filed dose; 0% is about no effect
Pf growth 48h – Primary qHTS for delayed death inhibitors of the malarial parasite plastid, 48 hour incubation; P. falciparum luciferase growth in erythrocytes, 48 h; Potency, µM (top dose mostly 28.7 µM), for inactives: top-dose activity change, negative = inhibition, most hits filed as inhibitors; actives 5.9% (n = 310,000); note: potency is the fitted concentration of half-maximal effect; % is set by controls: 0 for no effect and ±100 for the full control effect
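First compound was added to culture medium, then infected red cells at 0.1% parasitemia and 2% hematocrit (final). After incubation at 37 C under 5% CO2, luciferase detection reagent was dispensed and light output recorded.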
Pf growth 96h – Primary qHTS for delayed death inhibitors of the malarial parasite plastid, 96 hour incubation | P. falciparum luciferase reporter growth, 96 h | Potency, µM (top dose mostly 28.7 µM), inactives show at the top dose activity change, negative = inhibition, actives largely listed as inhibitors | actives 6.9% (n = 320,000) | AID 504834, 2011; note: potency is the fitted concentration of half-maximal effect; % is set by controls: 0 for no effect and ±100 for the full control effect
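Infected RBCs, 2% Hct / 0.05% parasitemia final; luciferase-reporter P. falciparum; cpd 96 h, 37 C, 5% CO2; luciferase detection reagent; luminescence.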
Numbers without * were called inactive; ? = inconclusive; / = no result shown; + = active, no number; [ ] = another dose, or the depositor's remark. Sampled rows, rich in hits. Any-hit rate of the full collection: about 21%. Unless noted, calls come from the whole dose curve; as a rule, active = well fitted curve in the direction sought with a large enough effect; inconclusive = small, poorly fitted or top-dose-only effect, or another doubt; inactive = no such curve, though single readings can be large; an effect the other way counts as inactive or inconclusive.

SMILES	AMA1 RON2 block	Shiga toxin inh	HCV inhibitor	CHX counter	Pf growth 48h	Pf growth 96h
Cc1occc1C(=O)N/N=C/c1ccccc1[N+](=O)[O-]	-3%	64*	6%	62*	111%	154%
COc1ccc(CCC(=O)Nc2ncc(C)s2)cc1	7%	35*	2%	17*	15%	13%
Cc1ccc([C@H]2C[C@@H](n3cc(COC(=O)c4ccccc4)nn3)[C@H](O)CN2C(=O)C2CCCCC2)cc1	0%	/	/	/	/	/
CCOC(=O)N1CCN(Cc2cc(=O)oc3cc4c(cc23)CCC4)CC1	-13%	-25	-19%	-1	?	4.7µM*
CC(C)(C)SCCNC(=O)/C=C/c1ccc(F)cc1	-10%	115*	3%	51*	?	-5%
Brc1ccc2nc(C3CCCCC3)c(CC3CCCCC3)n2c1	-7%	/	/	/	/	/
C=CC[n+]1c(-c2ccc(OC)cc2)csc1NNC(=O)Nc1ccccc1	2%	48	11µM*	36	/	?
CC(OC(=O)Cn1cnc2c1c(=O)n(C)c(=O)n2C)C(=O)NC(C)c1ccc(Cl)cc1Cl (centres undefined)	-15%	/	-18%	/	?	45%
O=C(NCc1ccccc1)c1cccc(COc2ccccc2Cl)c1	-10%	120*	?	61*	84%	170%
Oc1ccc(Cl)cc1CNCc1ccc(F)c(F)c1	55%	/	7%	/	3.3µM*	5.2µM*
CCOC(=O)[C@]12CCCC=C1N(Cc1ccc(Cl)cc1Cl)C(=O)[C@H](CC(=O)N1CCN(C(=O)c3ccco3)CC1)C2	-2%	/	/	/	/	/
Cc1ccc(OCC(=O)Nc2ccccc2C(=O)N2CCCC2)cc1	0%	7	-17%	9	10%	-23%
COc1cccc(OCC(=O)O/N=C(\N)c2ccncc2)c1	15%	59*	-10%	28*	90%	?
CCc1ccc(S(=O)(=O)NCC2(N3CCOCC3)CCCCC2)cc1	-3%	/	-7%	/	?	?
Cc1ccc(C)c(C(=O)CCC(=O)N2CCN(c3ncccn3)CC2)c1	1%	38*	-4%	36*	?	?
COc1cccc(-c2cnc(C(O)c3cc(C)c(OC)c(C)c3)[nH]2)c1 (centres undefined)	-5%	/	/	/	/	/
Fc1ccc(-c2cnc[nH]2)cc1	-12%	35	4%	23*	45%	/
CC1(C(=O)O)CCC2(C)CCC3(C)C(=CC(=O)C4C5(C)CCC(O)C(C)(C)C5CCC43C)C2C1 (centres undefined)	/	/	/	/	6%	-8%
CCC(=O)NNC(=S)NC(=O)c1ccc(C)cc1	88%	51*	-19%	31*	0%	39%
COc1ccc(C2CC(c3ccc4ccccc4c3)=NN2C(=O)CN2C(=O)CCC2=O)cc1 (centres undefined)	7%	24	-2%	13	9.3µM*	?
O=C(NC(=S)N1CCCc2ccccc21)c1ccc(Cl)cc1	-5%	73*	-28%	52*	79%	10%
COc1cc2c(cc1CNC[C@H]1O[C@@H](n3cnc4c(N)ncnc43)[C@H](O)[C@@H]1O)OCO2	-3%	/	-8%	/	/	/
Cc1ccc(OCC(=O)Nc2ccc([N+](=O)[O-])cc2)cc1	10%	-8	8%	0	6%	243%
CC(C(=O)Nc1cc([N+](=O)[O-])ccc1Cl)N1CCN(c2ccc(O)cc2)CC1 (centres undefined)	-1%[2.32 µM]	-4	?	-2	-27%	13µM*
Cc1cccc(C(=O)Nc2ccc(NC(=O)CN3CCOCC3)cc2)c1	-6%	6	5%	-2	47%	41%
SMILES	AMA1 RON2 block	Shiga toxin inh	HCV inhibitor	CHX counter	Pf growth 48h	Pf growth 96h
COC(=O)[C@@]1(Cc2ccc(F)cc2)[C@H]2c3cc(C(=O)N(C)C)n(CC4CC4)c3C[C@H]2CN1C(=O)c1ccccc1	-15%	/	/	/	/	/
CCOc1ccccc1CNC(=O)C1CCCN(c2nnc(C)c3c(C)n(-c4ccccc4)nc23)C1 (centres undefined)	15%	7	?	6	13µM*	38%
NC(=O)c1cnccc1C=Cc1ccccc1	7%	/	-4%	/	/	/
CN(C)c1ccc(NC(=O)COC(=O)c2ccc3c(c2)OCO3)cc1	-20%	/	0%	/	/	/
CN(C)S(=O)(=O)c1cccc(NC(=O)CNc2cccc(S(=O)(=O)N3CCCCC3)c2)c1	-9%	/	/	/	/	/
CCOCCCNC(=O)c1ccccc1Br	-1%	-3	0%	-1	9%	/
Cc1ccc(C(=O)NS(=O)(=O)c2ccc(C)cc2)cc1	-11%	3	8%	-2	36%	19%
Cc1ccc(-c2ccc(SCC(=O)N3CCc4ccccc43)nn2)cc1	/	-11	10%	-7	19%	-22%
CCOC(=O)C1CCCN(C(=O)c2ccc3oc(Cc4ccccc4)nc3c2)C1 (centres undefined)	6%	76*	-9%	48*	-5%	16%
Cc1cc2c([nH]c3ccccc32)c2c1OC(C)(C)C=C2	4%	87*	-39%	47*	141%	-26%
N/C(=N\OC(=O)/C=C/c1ccccc1)c1cccnc1	-7%	70*	9%	32*	?	-5%
CCOC(=O)N1CCC(N2C(=O)c3ccccc3C2Nc2ccc(C)cc2)CC1 (centres undefined)	-18%	-7	11%	-2	/	9.3µM*
COc1cccc(C(=O)Nc2ccc(C(=O)O)cc2)c1	-13%	22	21%	-1	23%	?
O=C(c1ccco1)N1CCN(C(=O)C2CC(=O)N(c3ccccc3)C2)CC1 (centres undefined)	5%	-6	12%	10	11%	?
CCC(=O)Nc1cccc(-c2ccc(N3CCN(C)CC3)nn2)c1	0%	74*	8%	16*	142%	105%
CCCn1c(N)c(C(=O)CN(C)CC(=O)Nc2c(Cl)cccc2Cl)c(=O)[nH]c1=O	82%	/	23%	/	?	?
CCc1nnc(NC(=O)CSc2ccc(-c3cccs3)nn2)s1	13%	14	33%	9	11%	?
O=C(NC(=S)N1CCCc2ccccc21)c1ccccc1	-19%	69*	?	25*	3%	?
CC(/C=N/NC(=O)c1ccc(Br)cc1)=C\c1ccccc1	5%	35	2%	13	/	?
O=C(Nc1nc(-c2ccc(Cl)cc2Cl)cs1)c1ccc(OCC2CCCO2)cc1 (centres undefined)	-4%	-2	8.9µM*	-3	-21%	?
